aSyn 5UTR act: Activators via SNCA 5'UTR binding, MLPCN | alpha-synuclein 5'UTR reporter, activators screen | activity score, % (tested at 7.5 µM), hits read low | hit rate 7.1% among 300,000 | AID 1814; in the data active = activity score below about -60%
The depositor's hits bear a star. A selection follows.

SMILES	aSyn 5UTR act
Cc1nc2cc3nc(C)sc3cc2s1	-79.5*
Cc1ccc(C(=O)/C=C/c2ccccc2[N+](=O)[O-])cc1	-173.0*
Cc1cccc(CS(=O)(=O)c2ncc(Cl)c(C(=O)Nc3nnc(C(C)C)s3)n2)c1	-97.8*
Cc1ccc(N=C2NC(=O)/C(=C/c3cccn3C)S2)cc1	-79.7*
C#CCSc1nnc(-c2ccc(OC)cc2)o1	-266.2*
CC(=O)Nc1nccc(-c2cc(-c3ccccc3)no2)n1	-180.4*
CSc1ncc(CN2CCCC(C(=O)c3ccc(C(C)(C)C)cc3)C2)cn1 (stereo not given)	-87.7*
Cc1oc2cc3oc(=O)cc(C)c3cc2c1C	-87.5*
CCc1ccc2[nH]c(=O)c(CN(Cc3nnnn3C3CCCC3)C3CCCCC3)cc2c1	-69.7*
c1ccc(CSc2nc3ccccc3[nH]2)cc1	-115.8*
CCc1cc2c(=O)n(-c3ccc(C)cc3)cnc2s1	-148.5*
COC(=O)CCCNC(=O)CCc1nnc(-c2ccc(-c3ccccc3)cc2)o1	76.9
Cc1cc(NC(=O)CC2CCCC2)ccc1Br	-122.8*
CC(=O)Nc1ccc(/C=C/c2nc(-c3ccccc3O)n[nH]2)cc1	-202.2*
O=C(Nc1nnc(C2CC2)s1)c1cccs1	-74.1*
O=C(Nc1ccc2c(c1)OCO2)NC1(C(F)(F)F)Oc2ccccc2O1	-96.2*
Cc1ccc(-c2cc(C(=O)N3CCN(c4ccc(F)cc4)CC3)c3ccccc3n2)o1	-95.8*
O=C(c1cc(-c2ccccc2)on1)N1CCCc2ccccc21	-99.7*
CSCCNC(=O)c1ccc(C(C)(C)C)cc1	-83.7*
CSc1ccc(/C=C/C(=O)c2ccc(O)cc2)cc1	-172.0*
O=C(Oc1ccc(-c2nccc(-c3ccccn3)n2)cc1)c1cccc(C(F)(F)F)c1	-139.9*
CCCCc1ccc(NC(=O)C2CCCO2)cc1 (stereo not given)	-97.0*
O=C(COC(=O)/C=C/c1ccccc1[N+](=O)[O-])NC1CCS(=O)(=O)C1 (stereo not given)	-108.2*
O=C(Nc1ccc2c(c1)Cc1ccccc1-2)c1ccco1	-160.3*
O=[N+]([O-])c1cccc(-c2nnc(SCc3cccnc3)o2)c1	-61.9*
SMILES	aSyn 5UTR act
COc1ccc(C(=O)c2ccc(OC)cc2O)c(O)c1	-119.5*
O=C(C[n+]1ccc2ccccc2c1)c1ccc(NC(=O)c2ccccc2)cc1	-87.5*
C=CCn1c(C)cc(-c2csc(NC(=O)C3=COCCO3)n2)c1C	-89.4*
O=C1CCCCCN1Cc1nnc(SCc2nc3ccccc3s2)n1-c1ccccn1	-108.7*
CC(/C=N/NC(=O)c1nnn(-c2nonc2N)c1C(C)C)=C\c1ccccc1	-81.4*
O=C(c1ccc(COc2ccccc2Br)cc1)N1CCCCC1	-77.4*
CC(=O)c1ccc(NC(=O)C(C)NCc2ccccc2Cl)cc1 (stereo not given)	-78.2*
C=CC(C)N1C(=O)S/C(=C\c2ccc(N3CCOCC3)cc2C)C1=O (stereo not given)	-119.6*
O=C(/C=C/c1cccs1)NCc1ccccc1	-109.5*
O=[N+]([O-])c1ccccc1N/N=C/c1ccc2c(c1)OCO2	-95.4*
O=C(c1csc(Nc2ccccc2Cl)n1)N1CCCC1	-117.3*
COc1cccc(/C(N)=N/OC(=O)Cc2ccccc2[N+](=O)[O-])c1	-77.1*
Cc1[nH]nc(Nc2ccc(Br)cc2)c1[N+](=O)[O-]	-163.5*
Nc1sccc1C(=O)c1ccc(Cl)cc1	-119.5*
Cc1cccc(C)c1OCC(=O)N/N=C/c1ccc2c(c1)OCO2	-85.2*
CO/C([O-])=N/c1c[n+](-c2ccc(C)cc2)no1	-61.5*
C/C(=N\NC(=O)c1cc(Cl)ccc1O)c1ccc(Br)s1	-76.0*
Cc1cc(=O)oc2cc(NC(=O)c3cccc(Br)c3)ccc12	-166.1*
O=c1[nH]c(/C=C/c2ccccc2[N+](=O)[O-])nc2ccccc12	-189.9*
CCOC(=O)NC(=O)CSc1nc(-c2ccc(C)c(C)c2)cn1-c1ccccc1	-154.2*
O=C(Nc1ncccc1Cl)c1cc2ccccc2o1	-74.0*
COc1ccc(CNC(=O)Cn2cccc2C(=O)c2ccccc2)cc1	-68.8*
N/C(Cc1nc(-c2ccc(Br)cc2)cs1)=N\O	-95.8*
Cc1ccc2nc(-c3ccc(NS(=O)(=O)c4ccccc4)cc3)sc2c1	-85.5*
O=C1CC(c2ccccc2)=NN1c1nc(-c2ccccc2)cs1	-150.1*
SMILES	aSyn 5UTR act
CCN(CC)CCCNC(=O)c1sc2nc(-c3ccc(F)cc3)cn2c1C	-108.0*
O=C(CSc1nc(-c2ccc(F)cc2)cs1)N1CCOCC1	-119.1*
Sc1oc(-c2ccccc2)cc1C=Nc1ccccc1	-116.9*
COc1ccc(OCCOc2ccccc2[N+](=O)[O-])cc1	-152.9*
COC(=O)c1c(C)[nH]c(/C=N/Nc2ccccc2)c1C	-70.5*
CSc1nc2ccc(NC(=O)c3ccc(F)c(F)c3)cc2s1	-142.9*
CCc1ccc(NC(=O)CSc2nnnn2C)cc1	-131.8*
CCCCNC(=O)Nc1ccc(C2SCCS2)cc1	-91.5*
Cc1ccc(C2CC(c3ccccc3)=NN2c2ccccc2)o1 (stereo not given)	-232.4*
CCc1cc2c(=O)c(-c3nc(C)cs3)coc2cc1O	-145.2*
O=C(CSc1nnc(-c2ccccn2)o1)Nc1ccccc1	-70.8*
OCC#CCSc1nnc(-c2ccc(Br)cc2)o1	-86.8*
CC(=O)Nc1nnc(-c2ccc3c(c2)CCCC3)o1	-66.7*
CCc1nc2cc3sc(CC)nc3cc2s1	-133.1*
O=C(Nc1nc(-c2cccs2)cs1)c1ccc(Cl)cc1	-88.3*
O=C(NC(=S)Nc1ccc(Cl)cc1)c1ccccc1	-177.0*
Cc1cccc(NC(=O)/C=C/c2cccs2)n1	-108.5*
CN1CCN(c2ccc(NC(=O)c3ccc(Cl)cc3Cl)cc2)CC1	-135.7*
CCN(CC)C(=O)c1ccc(COc2ccccc2Cl)cc1	-112.0*
O=C(NCCc1ccccc1)c1ccc2c(c1)OCO2	90.9
Cc1cc(/C=C2\SC(=S)NC2=O)c(C)n1-c1ccc(O)cc1	-67.6*
CC1CC1C(=O)OCc1cc(=O)n2cc(Br)ccc2n1 (stereo not given)	-148.0*
CCCC(=O)Nc1nnc(-c2ccc3c(c2)OCO3)s1	-141.4*
CC(=O)Nc1ccc(S(=O)(=O)N2CCN=C2SCc2ccc(C)cc2)cc1	-72.0*
CSc1ccc(CN(C)C(=O)c2cc3ccccc3o2)cc1	-67.0*
SMILES	aSyn 5UTR act
S=C(Nc1ccccc1)Nc1ccc(Cl)cc1Cl	-91.2*
CC1CN(S(=O)(=O)c2ccc(C(=O)Nc3nnc(-c4ccc5c(c4)CCCC5)o3)cc2)CC(C)O1 (stereo not given)	75.6
O=C(c1cc2cc(Br)ccc2o1)N1CCOCC1	-84.9*
CC(C)c1nnc(NC(=O)c2ccc3c(c2)OCO3)s1	57.1
COC(=O)c1sc(NC(=S)NC(=O)c2ccccc2F)nc1C	-151.8*
CCOc1ccccc1NC(=O)Nc1ccc(Cl)cc1	-78.2*
Cc1ccc(C(=O)Nc2ccc(N3CCOCC3)cc2)cc1	-95.4*
Cc1ccc(OCC(=O)N2CCOCC2)cc1C	-68.0*
Cc1cc(SCC(=O)N/N=C/c2ccc(O)cc2O)c(C)cc1Br	78.3
COc1ccccc1NC(=O)Nc1ccc2c(c1)CCC2	-126.2*
Cc1ccc(CSc2nnc(SCC(=O)N/N=C/C=C/c3ccccc3[N+](=O)[O-])s2)cc1	89.3
Cc1ccn2c(=O)nc(SCC(=O)c3ccccc3)nc2c1	-76.0*
Cc1ccc(-c2cn3c(n2)SCC3)cc1	-144.5*
Cc1csc2ncnc(N3CCN(C(=S)Nc4ccc(C(F)(F)F)cc4)CC3)c12	55.9
CC(C)(C)C(=O)NC(=S)NCCc1ccccc1	-92.0*
CC1CCN(c2nc3ccc(C(=O)N4CCN(Cc5ccccc5)CC4)cc3s2)CC1	-136.8*

Screens deposited in PubChem by Broad Institute.
